We go through five compounds from PubChem BioAssay.

A short description of assay [1]: optical density shifts of acrAB sulA E. coli – strain DRC41, OD650, 48 h, E. coli filamentation inducer project, primary screen (AID 1152).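 Further: E. coli MC1000 strain DRC41 lacking acrAB efflux pump and sulA.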 Particulars: higher = more signal, called active from +8 up or from −8 down.
Assay [2] can be described thus: probe aLefty1 binding on compound microarray – biochemical, small-molecule microarray, 635/667 nm fluorescence, primary screen (AID 1153).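 Further: score merges spot fluorescence with signal-to-noise ratio from the scanned slide images.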 The following applies: higher = more signal.
The nature of assay [3]: plasmodial surface anion channel blockers, osmotic lysis – cell-based, P. falciparum Indochina, OD700, 1 h, primary screen (AID 1154). The following applies: P. falciparum Indochina infected RBC osmotic lysis, higher = more signal, called active from +8 up or from −8 down.
Assay [4] can be described thus: plasmodial surface anion channel blockers, osmotic lysis – cell-based, P. falciparum Indochina, OD700, 2 h, primary screen (AID 1155).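 Further: lysis reports solute entry through the parasite surface anion channel PSAC.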 Particulars: P. falciparum Indochina infected erythrocytes, higher = more signal, called active from +8 up or from −8 down.
The nature of assay [5]: changes in parasitized red cell lysis, either direction – P. falciparum Indochina, OD700, 3 h, PSAC antagonist project, primary screen (AID 1156). Particulars: P. falciparum-infected erythrocytes, osmotic lysis, higher = more signal, called active from +8 up or from −8 down.
Assay [6] can be described thus: plasmodial surface anion channel blockers, osmotic lysis – cell-based, P. falciparum Indochina, OD700, 18 h, primary screen (AID 1157). Particulars: P. falciparum Indochina infected erythrocytes, osmotic lysis OD700, 18 h; higher = more signal, called active from +8 up or from −8 down.
Assay [7] is described as follows: S6 kinase pathway phospho-S6 level changes – cell-based, A549, cytoblot, luminescence, serum-stimulated, primary screen (AID 1158).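 Further: serum-stimulated A549 lung adenocarcinoma cells; signal is phosphorylated S6 detected by cytoblot immunostaining with HRP secondary.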 Particulars: 5 h, higher = more signal.
Assay [8] has as its target NADPH oxidase 2 (Homo sapiens) (UniProt P04839). Put plainly: compounds shifting NOX2 Amplex Red fluorescence – cell-based, HEK293-NOX2, PMA-stimulated, NOX inhibitor project, primary screen (AID 1159). Further: test concentration not given here. Particulars: 45 min, higher = more signal, called active from +8 up or from −8 down.
In assay [9] the target is NADPH oxidase 4 (Homo sapiens) (UniProt Q9NPH5). The assay can be described thus: compounds shifting NOX4 Amplex Red fluorescence – cell-based, HEK293-NOX4, tetracycline-induced, NOX inhibitor project, primary screen (AID 1160). The following applies: HEK293-NOX4, Amplex Red H2O2 fluorescence, 45 min; higher = more signal, called active from +8 up or from −8 down.
The target of assay [10] is NADPH oxidase 5 (Homo sapiens) (UniProt Q96PH1). Put plainly: compounds shifting NOX5 Amplex Red fluorescence – cell-based, HEK293-NOX5, NOX inhibitor project, primary screen (AID 1161). The following applies: HEK293-NOX5, ionomycin, 45 min, higher = more signal.
Assay [11] is described as follows: compound effects on lung adenocarcinoma cell viability – A549, calcein-AM fluorescence, 48 h, basal, profiling panel (AID 1162). Further: test concentration not given here. The following applies: higher = more signal.
A short description of assay [12]: compound effects on differentiated 3T3-L1 adipocyte viability – cell-based, 3T3-L1 adipocytes, calcein-AM fluorescence, 48 h, basal, profiling panel (AID 1163). Further: test concentration not given here. The following applies: 3T3-L1 adipocytes viability, higher = more signal.
The nature of assay [13]: compound effects on hepatocellular carcinoma cell viability – HepG2, calcein-AM fluorescence, 48 h, basal, profiling panel (AID 1164). Further: test concentration not given here. Particulars: higher = more signal.
The nature of assay [14]: compound effects on multiple myeloma cell viability – MM1S, calcein-AM fluorescence, 48 h, basal, profiling panel (AID 1165).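 Further: viability of MM1S multiple myeloma cells under basal unstimulated conditions; test concentration not given here.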 Particulars: higher = more signal.
Assay [15] is described as follows: calcein-AM signal in unstimulated myeloma cells – cell-based, calcein-AM fluorescence, 48 h, PK04 Diversity Set, profiling panel (AID 1166).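 Further: cells grown under basal conditions without added stimulus; test concentration not given here.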 The following applies: RPMI8226 myeloma viability, higher = more signal.
Assay [16] is described as follows: JC-1 mitochondrial signal, unstimulated HepG2 cells – cell-based, JC-1 fluorescence, 24 h, 100 nL compound, profiling panel (AID 1167). Further: test concentration not given here. Particulars: HepG2 mitochondrial potential, higher = more signal.
The nature of assay [17]: JC-1 mitochondrial signal, unstimulated adipocytes – cell-based, JC-1 fluorescence, 3T3-L1 adipocytes, 24 h, 100 nL compound, profiling panel (AID 1168). Further: test concentration not given here. The following applies: JC-1 mitochondrial fluorescence, higher = more signal, called active from +8 up or from −8 down.
Assay [18] is described as follows: JC-1 mitochondrial signal, unstimulated myeloma cells – cell-based, JC-1 fluorescence, RPMI8226, 24 h, 100 nL compound, profiling panel (AID 1169). Further: test concentration not given here. The following applies: JC-1 mitochondrial potential fluorescence, higher = more signal.
Assay [19] is described as follows: JC-1 mitochondrial signal, unstimulated MM1S myeloma – cell-based, JC-1 fluorescence, 24 h, 100 nL compound, profiling panel (AID 1170). Further: test concentration not given here. The following applies: MM1S mitochondrial potential, higher = more signal.
Assay [20] is described as follows: resazurin metabolic signal in A549 cells – cell-based, resazurin fluorescence, 24 h, PK04 Diversity Set, profiling panel (AID 1171). Further: test concentration not given here. Particulars: A549 viability, higher = more signal, called active from +8 up or from −8 down.

Each structure is given as a SMILES string. Calls of active or inactive are those of the source.

NADPH oxidase 5 (Homo sapiens), sequence (Q96PH1 whole entry, looked up): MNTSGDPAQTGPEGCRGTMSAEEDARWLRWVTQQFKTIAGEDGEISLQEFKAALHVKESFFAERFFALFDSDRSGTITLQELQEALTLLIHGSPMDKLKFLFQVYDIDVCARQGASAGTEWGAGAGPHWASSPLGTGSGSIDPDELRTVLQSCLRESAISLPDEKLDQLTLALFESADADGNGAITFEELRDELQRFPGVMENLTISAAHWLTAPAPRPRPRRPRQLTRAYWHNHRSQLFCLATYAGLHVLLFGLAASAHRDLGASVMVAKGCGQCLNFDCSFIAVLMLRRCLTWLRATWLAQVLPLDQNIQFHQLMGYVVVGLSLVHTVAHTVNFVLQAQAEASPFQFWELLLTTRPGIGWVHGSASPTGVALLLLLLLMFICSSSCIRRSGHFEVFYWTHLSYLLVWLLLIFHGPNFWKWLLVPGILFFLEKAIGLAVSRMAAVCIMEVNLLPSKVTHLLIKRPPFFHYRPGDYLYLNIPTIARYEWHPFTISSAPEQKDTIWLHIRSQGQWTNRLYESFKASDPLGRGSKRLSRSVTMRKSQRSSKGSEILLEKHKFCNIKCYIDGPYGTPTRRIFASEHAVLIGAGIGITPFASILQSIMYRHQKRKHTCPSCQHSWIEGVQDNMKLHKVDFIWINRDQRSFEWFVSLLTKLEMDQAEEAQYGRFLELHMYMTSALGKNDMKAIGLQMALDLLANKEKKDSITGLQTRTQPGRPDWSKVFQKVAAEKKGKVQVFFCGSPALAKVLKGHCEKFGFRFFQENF
NADPH oxidase 4 (Homo sapiens), sequence (Q9NPH5 whole entry, looked up): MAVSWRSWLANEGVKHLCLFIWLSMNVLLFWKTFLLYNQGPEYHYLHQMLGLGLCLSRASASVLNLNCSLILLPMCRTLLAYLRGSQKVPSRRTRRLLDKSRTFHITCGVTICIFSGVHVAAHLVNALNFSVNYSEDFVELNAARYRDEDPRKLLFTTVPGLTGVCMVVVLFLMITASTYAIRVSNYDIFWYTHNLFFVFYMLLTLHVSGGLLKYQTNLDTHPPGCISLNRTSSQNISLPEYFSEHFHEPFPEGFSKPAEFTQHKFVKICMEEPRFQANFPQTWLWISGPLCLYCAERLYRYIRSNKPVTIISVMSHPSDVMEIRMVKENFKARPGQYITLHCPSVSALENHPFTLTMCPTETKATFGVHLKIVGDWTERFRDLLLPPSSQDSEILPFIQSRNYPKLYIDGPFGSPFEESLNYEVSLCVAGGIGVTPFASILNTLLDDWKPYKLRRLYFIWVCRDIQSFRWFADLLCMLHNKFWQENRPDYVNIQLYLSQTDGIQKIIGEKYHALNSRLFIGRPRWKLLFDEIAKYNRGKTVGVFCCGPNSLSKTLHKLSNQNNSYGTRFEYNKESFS
NADPH oxidase 2 (Homo sapiens), sequence (P04839 whole entry, looked up): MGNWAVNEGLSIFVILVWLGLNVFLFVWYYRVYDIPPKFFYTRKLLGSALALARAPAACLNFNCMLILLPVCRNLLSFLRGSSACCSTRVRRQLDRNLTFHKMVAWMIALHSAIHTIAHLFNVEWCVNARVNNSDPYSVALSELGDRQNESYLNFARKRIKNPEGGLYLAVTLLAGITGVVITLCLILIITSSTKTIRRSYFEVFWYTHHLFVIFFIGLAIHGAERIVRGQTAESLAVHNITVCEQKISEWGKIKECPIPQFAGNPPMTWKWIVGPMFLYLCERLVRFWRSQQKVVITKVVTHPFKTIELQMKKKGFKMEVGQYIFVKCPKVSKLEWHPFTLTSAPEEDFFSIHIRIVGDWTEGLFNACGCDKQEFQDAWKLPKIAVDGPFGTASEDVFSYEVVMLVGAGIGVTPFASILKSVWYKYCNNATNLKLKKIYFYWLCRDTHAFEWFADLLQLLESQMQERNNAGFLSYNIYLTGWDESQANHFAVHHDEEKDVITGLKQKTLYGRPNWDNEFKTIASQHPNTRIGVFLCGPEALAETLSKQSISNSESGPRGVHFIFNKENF

Take `CCCC=C(CCC)[C@@H](NC(=O)CCc1ccccc1)c1ccc(C(F)(F)F)cc1`: the z-score was -1.56 (inactive) in assay [1]; 1.71 (inactive) in assay [3]; 0.542 (inactive) in assay [4]; 1.8 (inactive) in assay [5]; 1.01 (inactive) in [6]; 0.697 in assay [7]. The z-score is -0.975 (inactive) in assay [8]; -1.6 (inactive) in assay [9]; 2.78 in [10]; -0.894 in assay [11]; -0.265 in [12]; -0.481 in [13]. For the same compound, the z-score was -1.2 in assay [14]; -2.01 in assay [15]; 2.18 in assay [16]; -0.933 (inactive) in [17]; -0.0403 in [18]; -0.774 in [19]. Besides, the z-score in [20] is 0.569 (inactive). Also, the composite z-score in [2] came out at 0.73.

As for `CN1C(=O)C2C(C1=O)C1C=C(CCCO)C2C(C2CC2)N1Cc1cc2c(cc1Br)OCO2` (stereo not given), the z-score in assay [1] is -0.541 (inactive); in assay [3] it was 3.48 (inactive); in assay [4], 0.68 (inactive); in assay [5] it was 0.3 (inactive); in assay [6] it was 0.307 (inactive); in [7], -0.188. Moreover, the z-score in [8] is -0.84 (inactive); in assay [9] it was -0.389 (inactive); in assay [10], -0.349; in [11] it was -0.487; in [12], 0.337; in assay [13] it was -0.717. Besides, the z-score in [14] was -0.172; in assay [15] it was -0.909; in assay [16] it was 0.435; in assay [17], -0.527 (inactive); in assay [18], 0.87; in assay [19], 0.859. Moreover, the z-score in [20] was -0.477 (inactive). The same compound yielded a composite z-score in assay [2] of 0.0041.

Consider `CC(C)=CCCC(C)=CC(O)C1C=CC2C(=O)N(c3ccccc3)C(=O)C2N1Nc1ccccc1F` (stereo not given), for which the z-score in assay [1] is 0.404 (inactive); in [3], 1.7 (inactive); in assay [4] it was -0.389 (inactive); in assay [5], -0.391 (inactive); in [6], -0.789 (inactive); in assay [7], -0.162. Also, the z-score in assay [8] was -0.199 (inactive); in assay [9], -0.284 (inactive); in [10] it was 0.83; in assay [11], 0.154; in assay [12], 0.0094; in assay [13], 0.443. The z-score is 0.381 in assay [14]; -0.93 in [15]; -0.143 in [16]; -0.507 (inactive) in assay [17]; -0.271 in assay [18]; -0.426 in [19]. In addition, the z-score in [20] is 0.598 (inactive). Also, in assay [2], the composite z-score was -0.233.

As for `Cc1ccc(S[C@]2(C(=O)NCc3ccccc3)CC(=O)N(Cc3cc(C(F)(F)F)cc(C(F)(F)F)c3)[C@@H]2c2ccc(CO)cc2I)cc1`, the z-score is 1.66 (inactive) in assay [1]; 3.13 (inactive) in assay [3]; 0.769 (inactive) in assay [4]; -0.0654 (inactive) in [5]; 0.598 (inactive) in assay [6]; 0.209 in assay [7]. Besides, the z-score was 1.69 (inactive) in assay [8]; -1.24 (inactive) in [9]; 1.28 in [10]; 0.666 in [11]; 0.336 in [12]; -0.165 in [13]. The z-score in assay [14] was -1.87; in assay [15], -2.22; in assay [16], 0.994; in assay [17] it was -0.00208 (inactive); in assay [18], -0.133; in assay [19] it was -0.713. Besides, the z-score in assay [20] was 0.772 (inactive). The compound also showed a composite z-score in assay [2] of 0.0903.

For `COCCOC(=O)N1C(=O)[C@@]2(c3cc(C#CCCO)ccc31)[C@H](C(=O)N1CCCCCCC1)[C@H]1C(=O)O[C@H](c3ccccc3)[C@H](c3ccccc3)N1[C@@H]2c1ccccc1OCCO`, the z-score in [1] was -0.82 (inactive); in assay [3], 0.56 (inactive); in assay [4], 0.654 (inactive); in assay [5], 0.0531 (inactive); in [6] it was 0.336 (inactive); in assay [7], -0.319. Besides, the z-score was 1.96 (inactive) in [8]; 0.843 (inactive) in assay [9]; 1.73 in [10]; 0.862 in assay [11]; 1.45 in assay [12]; 0.566 in assay [13]. Also, the z-score in assay [14] was -2.12; in assay [15] it was -1.62; in assay [16], -0.292; in assay [17], -0.0643 (inactive); in [18] it was -0.815; in [19], -0.513. Also, the z-score in assay [20] is 1 (inactive). In [2], this compound yielded a composite z-score of 2.52.
